# Biological target: E3 ubiquitin-protein ligase XIAP (Homo sapiens) (UniProt P98170)
# Experiment: small molecules binding XIAP protein – biophysical, small-molecule microarray, fluorescence 635 nm, primary screen (AID 1181);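 note: score merges 667 nm emission and signal to noise over triplicate slides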
# Conditions: higher = more signal
# E3 ubiquitin-protein ligase XIAP (Homo sapiens), sequence (P98170 whole entry, looked up): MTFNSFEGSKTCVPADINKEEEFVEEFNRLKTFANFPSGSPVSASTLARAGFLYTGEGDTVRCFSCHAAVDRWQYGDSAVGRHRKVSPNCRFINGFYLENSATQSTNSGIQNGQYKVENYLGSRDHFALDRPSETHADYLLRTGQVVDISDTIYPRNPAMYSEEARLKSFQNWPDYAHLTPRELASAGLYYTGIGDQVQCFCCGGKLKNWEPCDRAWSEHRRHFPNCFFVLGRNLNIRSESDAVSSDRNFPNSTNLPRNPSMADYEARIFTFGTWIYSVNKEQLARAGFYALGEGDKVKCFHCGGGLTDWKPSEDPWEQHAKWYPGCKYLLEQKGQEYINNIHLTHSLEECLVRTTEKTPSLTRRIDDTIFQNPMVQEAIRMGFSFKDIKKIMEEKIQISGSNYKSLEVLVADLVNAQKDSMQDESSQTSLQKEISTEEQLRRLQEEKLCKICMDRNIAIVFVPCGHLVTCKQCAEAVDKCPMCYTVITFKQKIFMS
row,SMILES,composite z-score
1,COCCOC(=O)N1C(=O)[C@@]2(c3cc(C#CCNC(N)=O)ccc31)[C@H](C(=O)Nc1nc3ccccc3s1)[C@H]1C(=O)O[C@H](c3ccccc3)[C@H](c3ccccc3)N1[C@@H]2c1ccc(OCCO)cc1,0.0402
2,CC(C)OC(=O)C=C1C[C@@H](c2ccccn2)O[C@@H](c2ccccn2)O1,0.462
3,COC(=O)C(CC#Cc1ccc2c(c1)[C@]1(C(=O)N2)[C@H](c2ccc(OCCO)cc2)N2[C@H](c3ccccc3)[C@H](c3ccccc3)OC(=O)[C@H]2[C@@H]1C(=O)N1CCc2cc(OC)c(OC)cc2C1)C(=O)OC,-0.227
4,COc1ccc([Si](C)(C)[C@H]2[C@H](CC(=O)N3Cc4ccccc4C[C@H]3CO)O[C@@]3(C(=O)N(Cc4cccc(N5CCC5=O)c4)c4ccccc43)[C@@H]2C)cc1,-0.0393
5,COCCCNC(=O)[C@]1(CCC(=O)OC(C)(C)C)N=C(c2ccc(OCCCO)cc2)O[C@@H]1c1ccccc1CN=[N+]=[N-],0.23
6,COCCOC(=O)N1C(=O)[C@@]2(c3cc(C#CCC(C(=O)OC)C(=O)OC)ccc31)[C@H](c1ccccc1OCCO)N1[C@H](c3ccccc3)[C@H](c3ccccc3)OC(=O)[C@H]1[C@@H]2C(=O)NC[C@H](O)c1ccccc1,0.177
7,O=C1c2ccccc2[C@](Cc2ccccc2I)(C(=O)NCC(F)(F)F)[C@H](c2ccc(CO)cc2)N1Cc1ccccc1Cl,-0.0663
8,COc1cc2c(cc1O)C(c1cccs1)N(C)CC2 (centres undefined),0.0682
9,C=C[C@@H](COC(=O)OC(C)(C)C)N(Cc1ccc(OC)cc1)S(=O)(=O)c1ccc(Br)cc1,0.1
